{"source": "paper PMC4336329", "about": "(PLoS ONE, 2015)", "note": "Among all 310,000 compounds or so, about 14,000 (4.5%) showed an effect of 50% or more. Effects have a minus sign here. This is one part of a sample in which strong results are shown more often than they occur.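 Further: peak tail current of the secondary pulse compared with the same well before compound.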", "data": [{"target": "human ether-à-go-go-related gene (hERG) potassium channel (human, UniProt Q12809)", "sequence (Q12809 whole entry, looked up)": "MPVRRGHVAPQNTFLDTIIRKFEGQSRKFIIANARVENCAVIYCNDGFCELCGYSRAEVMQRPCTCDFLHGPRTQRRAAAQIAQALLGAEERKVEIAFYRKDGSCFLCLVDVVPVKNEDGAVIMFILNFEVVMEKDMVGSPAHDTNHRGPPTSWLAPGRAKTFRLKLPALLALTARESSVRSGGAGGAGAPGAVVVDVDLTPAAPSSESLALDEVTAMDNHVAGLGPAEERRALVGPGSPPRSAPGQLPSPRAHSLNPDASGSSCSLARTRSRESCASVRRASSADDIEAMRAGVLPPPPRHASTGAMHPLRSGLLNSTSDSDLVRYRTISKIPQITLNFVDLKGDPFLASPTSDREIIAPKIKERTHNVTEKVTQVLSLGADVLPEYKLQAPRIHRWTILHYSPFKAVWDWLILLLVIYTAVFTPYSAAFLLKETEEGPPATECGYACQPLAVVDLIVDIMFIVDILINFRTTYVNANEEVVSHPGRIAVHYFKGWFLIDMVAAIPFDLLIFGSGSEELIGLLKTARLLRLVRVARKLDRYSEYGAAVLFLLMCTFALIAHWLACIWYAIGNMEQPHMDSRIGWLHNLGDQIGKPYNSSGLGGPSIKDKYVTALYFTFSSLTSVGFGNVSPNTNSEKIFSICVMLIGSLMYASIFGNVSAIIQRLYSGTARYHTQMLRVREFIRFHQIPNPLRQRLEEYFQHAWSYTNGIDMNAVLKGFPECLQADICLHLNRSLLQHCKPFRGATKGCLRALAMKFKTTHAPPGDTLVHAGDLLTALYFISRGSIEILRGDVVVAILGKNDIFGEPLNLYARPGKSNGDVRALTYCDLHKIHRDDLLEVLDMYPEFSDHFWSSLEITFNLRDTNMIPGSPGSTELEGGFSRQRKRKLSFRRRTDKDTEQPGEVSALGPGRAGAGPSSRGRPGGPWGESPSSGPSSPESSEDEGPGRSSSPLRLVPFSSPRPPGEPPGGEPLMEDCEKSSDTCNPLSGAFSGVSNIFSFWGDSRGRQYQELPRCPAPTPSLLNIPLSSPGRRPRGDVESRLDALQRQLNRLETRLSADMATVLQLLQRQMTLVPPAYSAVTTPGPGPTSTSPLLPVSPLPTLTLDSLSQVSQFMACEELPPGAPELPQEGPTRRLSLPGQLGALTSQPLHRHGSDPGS", "test": "primary screen, population patch clamp on CHO cells stably expressing hERG; higher = less effect of the substance", "units": {"hERG current change (%, negative = inhibition) at 10uM": "%"}, "values": [{"smiles": "O=C(O)C(=O)O.OC(COC(c1ccc(F)cc1)c1ccc(F)cc1)CN1CCCC1", "note": "(stereo not shown)", "hERG current change (%, negative = inhibition) at 10uM": -70.6}, {"smiles": "O=C(Nc1cc(F)cc(F)c1)c1ccc(NCCc2ccccc2)c([N+](=O)[O-])c1", "hERG current change (%, negative = inhibition) at 10uM": 3.74}, {"smiles": "COc1ccc2[nH]c3c(NCCCN4CCCC4=O)ncnc3c2c1", "hERG current change (%, negative = inhibition) at 10uM": -14.6}, {"smiles": "COc1ccc2[nH]c3c(c2c1)CCN=C3C", "hERG current change (%, negative = inhibition) at 10uM": -18.2}, {"smiles": "Cc1ccc(C2CC(c3cccc(NS(C)(=O)=O)c3)=NN2S(C)(=O)=O)cc1", "note": "(stereo not shown)", "hERG current change (%, negative = inhibition) at 10uM": -69.3}, {"smiles": "Cc1ccc(C(=O)N2CCN(c3ccc(F)cc3)CC2)cc1S(=O)(=O)N1CCCCC1", "hERG current change (%, negative = inhibition) at 10uM": -54}, {"smiles": "COc1cccc(N2C(=O)[C@H]3C(C(=O)c4cnccn4)=NN[C@H]3C2=O)c1", "hERG current change (%, negative = inhibition) at 10uM": 13.2}, {"smiles": "Cc1c(N)cccc1-n1cccc1", "hERG current change (%, negative = inhibition) at 10uM": 16.2}, {"smiles": "O=C(CSc1nnc(-c2ccncc2)o1)Nc1ccccc1C(F)(F)F", "hERG current change (%, negative = inhibition) at 10uM": -0.412}, {"smiles": "COc1ccc(CC(=O)Nc2c3c(nn2-c2cccc(Cl)c2)CS(=O)C3)cc1", "note": "(stereo not shown)", "hERG current change (%, negative = inhibition) at 10uM": -37.1}, {"smiles": "CN(CCc1ccccn1)C(=S)NC(=O)c1ccco1", "hERG current change (%, negative = inhibition) at 10uM": 17.1}, {"smiles": "O=C(CN1CCN(S(=O)(=O)c2ccccc2F)CC1)Nc1ccccc1C(=O)c1ccccc1", "hERG current change (%, negative = inhibition) at 10uM": -22.8}, {"smiles": "Cc1nn(-c2ccccc2)c(N2CCCC2)c1/C=N/NC(=O)c1cc2ccccc2cc1O", "hERG current change (%, negative = inhibition) at 10uM": -55.5}, {"smiles": "Nc1ccc(C(=O)NC23CC4CC(CC(C4)C2)C3)cc1", "hERG current change (%, negative = inhibition) at 10uM": 16.3}, {"smiles": "CCn1c(SCc2ccc(C#N)cc2)nnc1-c1cccc(Cl)c1", "hERG current change (%, negative = inhibition) at 10uM": -73.6}, {"smiles": "Cc1cccc(NC(=O)CSc2nc3ccccc3nc2N2CCCCC2)c1", "hERG current change (%, negative = inhibition) at 10uM": -36.5}, {"smiles": "C[N+]1=C(/C=C/Nc2ccccc2)C(C)(C)c2ccccc21.[O-][Cl+3]([O-])([O-])[O-]", "hERG current change (%, negative = inhibition) at 10uM": -81.8}, {"smiles": "COc1ccc2oc(=O)cc(CN3CCN(Cc4ccc(OC)c(OC)c4OC)CC3)c2c1", "hERG current change (%, negative = inhibition) at 10uM": -39.7}, {"smiles": "Cc1ccc2c(c1)N(C(=O)CCC(=O)NCCCN1CCN(C)CC1)CC(C)O2", "note": "(stereo not shown)", "hERG current change (%, negative = inhibition) at 10uM": 9.95}, {"smiles": "Cc1cccc(NS(=O)(=O)c2cccc(C(=O)NCC(C)(C)N3CCOCC3)c2)c1", "hERG current change (%, negative = inhibition) at 10uM": 4.99}, {"smiles": "CC1C/C(=C/c2cccn2C)C(=O)/C(=C/c2cccn2C)C1", "note": "(stereo not shown)", "hERG current change (%, negative = inhibition) at 10uM": 9.5}, {"smiles": "Cc1cc(Cl)ccc1OCCCC(=O)NNC(=O)c1ccncc1", "hERG current change (%, negative = inhibition) at 10uM": -30.2}, {"smiles": "CC(C)(Oc1ccc(CCNC(=O)c2ccc(-c3ccccc3)o2)cc1)C(=O)O", "hERG current change (%, negative = inhibition) at 10uM": 14}, {"smiles": "CCOC(=O)Cc1csc(NC(=O)CSc2nnc(-c3cccnc3)n2Cc2ccco2)n1", "hERG current change (%, negative = inhibition) at 10uM": -30.5}, {"smiles": "COCC(=O)Nc1nc2n(n1)C(c1ccc(Cl)cc1)CC(c1ccc(OC)cc1)N2", "note": "(stereo not shown)", "hERG current change (%, negative = inhibition) at 10uM": -73.8}, {"smiles": "Cc1cc(C(=O)N2CCN(c3ccc([N+](=O)[O-])cc3)CC2)co1", "hERG current change (%, negative = inhibition) at 10uM": -75.5}, {"smiles": "C=CCNCCCCOc1c(Cl)cc(C)cc1Br.O=C(O)C(=O)O", "hERG current change (%, negative = inhibition) at 10uM": -31.7}, {"smiles": "CCN(CC)S(=O)(=O)c1ccc(N2Cc3ccccc3C2=N)cc1", "hERG current change (%, negative = inhibition) at 10uM": -40.5}, {"smiles": "CCn1c(SCc2ccc(C(=O)Nc3nccs3)cc2)nnc1-c1ccc(NC(C)=O)cc1", "hERG current change (%, negative = inhibition) at 10uM": 1.21}, {"smiles": "CCN(CC(=O)Nc1ccccc1-c1ccccc1)Cc1nc2ccccc2c(=O)[nH]1", "hERG current change (%, negative = inhibition) at 10uM": -23.4}, {"smiles": "CC(=O)Nc1ccc(NC(=O)CSc2nnc(-c3ccco3)o2)cc1", "hERG current change (%, negative = inhibition) at 10uM": 7.81}, {"smiles": "Cn1ncc2c(Nc3ccc(Cl)c(Cl)c3)ncnc21", "hERG current change (%, negative = inhibition) at 10uM": 14.5}, {"smiles": "COc1cccc(OCCn2cccc2/C=C2/C(=N)N3OC(C)=CC3=NC2=O)c1", "hERG current change (%, negative = inhibition) at 10uM": -23.5}, {"smiles": "Br.N#Cc1ccc(OCC(=O)NN2Cc3ccccc3C2=N)cc1", "hERG current change (%, negative = inhibition) at 10uM": 4.14}, {"smiles": "Cc1ccc(S(=O)(=O)N(C)CCCC(=O)Nc2ccc(F)cc2)cc1", "hERG current change (%, negative = inhibition) at 10uM": -30.1}, {"smiles": "O=C(NCCCn1ccnc1)c1ccc(-c2ccccc2)cc1", "hERG current change (%, negative = inhibition) at 10uM": -21.6}, {"smiles": "COc1ccc2c(c1)NC(c1ccc(N(C)C)cc1)c1cccn1-2", "note": "(stereo not shown)", "hERG current change (%, negative = inhibition) at 10uM": 12.5}, {"smiles": "CCCC(=O)Nc1c2c(nn1-c1cccc(Cl)c1)CS(=O)(=O)C2", "hERG current change (%, negative = inhibition) at 10uM": -53.4}, {"smiles": "O=[N+]([O-])c1cccc(S(=O)(=O)N/N=C/c2ccc(O)cc2)c1", "hERG current change (%, negative = inhibition) at 10uM": 1.14}, {"smiles": "N#Cc1c(SCC(=O)Nc2nc3ccccc3s2)sc2c(O)cc(=O)[nH]c12", "hERG current change (%, negative = inhibition) at 10uM": 20.7}, {"smiles": "N#C/C(=C/c1ccc(N2CCOCC2)c([N+](=O)[O-])c1)C(N)=O", "hERG current change (%, negative = inhibition) at 10uM": -39.8}, {"smiles": "COc1cc(/C=C(/C#N)C(=O)Nc2ccccc2)c(Br)cc1OCc1ccc(C(=O)O)cc1", "hERG current change (%, negative = inhibition) at 10uM": 9.98}, {"smiles": "CC1=CC(C)[C@@H]2COC(c3ccc(O)cc3)[C@H]1C2C", "note": "(stereo partly shown)", "hERG current change (%, negative = inhibition) at 10uM": 4.96}]}]}
